In the supplement of paper PMC7411054:

Key:
Details in all cases: treatment time: 24 h
[1] = system: A549-ACTB-RAB5A; test: lowest phenotypically active concentration; higher = less potent
Method in brief: (§1)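 Each of fifteen gene-edited A549, HepG2 and WPMY1 reporter lines, marked with BFP for segmentation and GFP and RFP/FusionRed, was treated in four wells at 0.3, 1, 3 or 9 µM for 24 h prior to live imaging. Normalisation of per-well live-cell features used solvent control wells. Deviation needed ≥3 of 4 wells beyond the 95th percentile of control Euclidean distances, and reproducibility needed a median replicate Pearson correlation above the 95th percentile of non-replicates. Both were required for phenotypic activity.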

[2] = system: A549-CANX-COX4; test: as above
Method in brief: as §1

[3] = system: A549-GM130-SQSTM1; test: as above
Method in brief: as §1

[4] = system: HepG2-TP53BP1-CLTA; test: as above
Method in brief: as §1

[5] = system: HepG2-TUBA1B-RELA; test: as above
Method in brief: as §1

[6] = system: A549-ACTB-RAB5A; test: phenotypically active (imaging signature differs from DMSO and reproducible) at any of 0.3-9 uM (binary (1 = active, 0 = inactive)); higher = active
Method in brief: as §1

[7] = system: A549-CANX-COX4; test: as above
Method in brief: as §1

[8] = system: A549-GM130-SQSTM1; test: as above
Method in brief: as §1

[9] = system: A549-TP53BP1-CLTA; test: as above
Method in brief: as §1

[10] = system: A549-TUBA1B-RELA; test: as above
Method in brief: as §1

[11] = system: HepG2-ACTB-RAB5A; test: as above
Method in brief: as §1

[12] = system: HepG2-CANX-COX4; test: as above
Method in brief: as §1

[13] = system: HepG2-GM130-SQSTM1; test: as above
Method in brief: as §1

[14] = system: HepG2-TP53BP1-CLTA; test: as above
Method in brief: as §1

[15] = system: HepG2-TUBA1B-RELA; test: as above
Method in brief: as §1

[16] = system: WPMY1-ACTB-RAB5A; test: as above
Method in brief: as §1

[17] = system: WPMY1-CANX-COX4; test: as above
Method in brief: as §1

[18] = system: WPMY1-GM130-SQSTM1; test: as above
Method in brief: as §1

[19] = system: WPMY1-TP53BP1-CLTA; test: as above
Method in brief: as §1

[20] = system: WPMY1-TUBA1B-RELA; test: as above
Method in brief: as §1

SMILES	lowest phenotypically active concentration [1] [µM]	lowest phenotypically active concentration [2] [µM]	lowest phenotypically active concentration [3] [µM]	lowest phenotypically active concentration [4] [µM]	lowest phenotypically active concentration [5] [µM]	phenotypically active [6]	phenotypically active [7]	phenotypically active [8]	phenotypically active [9]	phenotypically active [10]	phenotypically active [11]	phenotypically active [12]	phenotypically active [13]	phenotypically active [14]	phenotypically active [15]	phenotypically active [16]	phenotypically active [17]	phenotypically active [18]	phenotypically active [19]	phenotypically active [20]
COc1cc2c(N3CCN(C(=O)Nc4ccc(OC(C)C)cc4)CC3)ncnc2cc1OCCCN1CCCCC1 [tandutinib]	9	9	3	9	3	1 (active)	1 (active)	1 (active)	1 (active)	1 (active)	1 (active)	1 (active)	1 (active)	1 (active)	1 (active)	1 (active)	1 (active)	1 (active)	0 (inactive)	1 (active)
COc1cc2nc(N3CCN(C(=O)C4COc5ccccc5O4)CC3)nc(N)c2cc1OC (stereo not given) [doxazosin]	9	9	9	9	9	1 (active)	1 (active)	1 (active)	1 (active)	1 (active)	1 (active)	0 (inactive)	1 (active)	1 (active)	1 (active)	1 (active)	1 (active)	1 (active)	1 (active)	0 (inactive)
Cc1ccc2nc(NCCN)c3ncc(C)n3c2c1	3	9	3	3	3	1 (active)	1 (active)	1 (active)	1 (active)	1 (active)	1 (active)	1 (active)	1 (active)	1 (active)	1 (active)	1 (active)	1 (active)	1 (active)	1 (active)	1 (active)
O=C(O)[C@]1(Cc2cccc(Nc3nccs3)n2)CC[C@@H](Oc2cccc(Cl)c2F)CC1	≤ 0.3	1	≤ 0.3	≤ 0.3	≤ 0.3	1 (active)	1 (active)	1 (active)	1 (active)	1 (active)	1 (active)	1 (active)	1 (active)	1 (active)	1 (active)	1 (active)	1 (active)	0 (inactive)	1 (active)	1 (active)
CN1CCCC(n2nc(Cc3ccc(Cl)cc3)c3ccccc3c2=O)CC1 (stereo not given) [azelastine]	3	9	9	9	9	1 (active)	1 (active)	1 (active)	1 (active)	1 (active)	1 (active)	0 (inactive)	1 (active)	1 (active)	1 (active)	1 (active)	1 (active)	1 (active)	1 (active)	1 (active)
CC(C)(C)c1nc(-c2cccc(NS(=O)(=O)c3c(F)cccc3F)c2F)c(-c2ccnc(N)n2)s1 [dabrafenib]	≤ 0.3	1	≤ 0.3	≤ 0.3	≤ 0.3	1 (active)	1 (active)	1 (active)	1 (active)	1 (active)	1 (active)	1 (active)	1 (active)	1 (active)	1 (active)	1 (active)	1 (active)	0 (inactive)	0 (inactive)	1 (active)
CNC(=O)c1cc(Oc2ccc(NC(=O)Nc3ccc(Cl)c(C(F)(F)F)c3)cc2)ccn1 [sorafenib]	3	9	9	9	3	1 (active)	1 (active)	1 (active)	1 (active)	1 (active)	1 (active)	1 (active)	1 (active)	1 (active)	1 (active)	1 (active)	1 (active)	1 (active)	0 (inactive)	1 (active)
O=C1N=C(NCc2cccs2)S/C1=C\c1ccc2ncccc2c1	3	3	1	3	3	1 (active)	1 (active)	1 (active)	1 (active)	1 (active)	0 (inactive)	1 (active)	1 (active)	1 (active)	1 (active)	1 (active)	1 (active)	1 (active)	1 (active)	1 (active)
N=C(N)c1ccc(OCCCCCOc2ccc(C(=N)N)cc2)cc1 [pentamidine]	1	≤ 0.3	1	9	9	1 (active)	1 (active)	1 (active)	1 (active)	1 (active)	1 (active)	1 (active)	0 (inactive)	1 (active)	1 (active)	0 (inactive)	0 (inactive)	1 (active)	0 (inactive)	0 (inactive)
C=CC(=O)N1CCC[C@@H](n2nc(-c3cccc(C(=O)Nc4ccc(C(C)C)c(C)c4)c3)c3c(N)ncnc32)C1	3	3	3	1	1	1 (active)	1 (active)	1 (active)	1 (active)	1 (active)	1 (active)	1 (active)	1 (active)	1 (active)	1 (active)	1 (active)	1 (active)	1 (active)	1 (active)	1 (active)
CC[C@H](CO)Nc1nc(NCc2ccccc2)c2ncn(C(C)C)c2n1 [Roscovitine]	≤ 0.3	9	≤ 0.3	3	3	1 (active)	1 (active)	1 (active)	1 (active)	1 (active)	1 (active)	1 (active)	1 (active)	1 (active)	1 (active)	1 (active)	1 (active)	0 (inactive)	1 (active)	1 (active)
O=C(Nc1cccnc1)N1CCC(Cc2cccc(Oc3ccc(C(F)(F)F)cn3)c2)CC1	9	9	3	9	9	1 (active)	1 (active)	1 (active)	1 (active)	1 (active)	1 (active)	0 (inactive)	0 (inactive)	1 (active)	1 (active)	0 (inactive)	0 (inactive)	1 (active)	0 (inactive)	0 (inactive)
CC[C@]12CCCN3CCc4c(n(c5ccccc45)C(=O)C1)[C@@H]32 [Eburnamonine (-)]	9	9	9	9	9	1 (active)	1 (active)	1 (active)	1 (active)	1 (active)	1 (active)	0 (inactive)	0 (inactive)	1 (active)	1 (active)	1 (active)	1 (active)	0 (inactive)	1 (active)	1 (active)
CN(C)CCCN1c2ccccc2Sc2ccc(Cl)cc21 [chlorpromazine]	3	9	3	9	9	1 (active)	1 (active)	1 (active)	1 (active)	1 (active)	0 (inactive)	1 (active)	1 (active)	1 (active)	1 (active)	1 (active)	1 (active)	0 (inactive)	1 (active)	1 (active)
CN1CCN([C@H]2CC[C@H](n3cc(-c4ccc(Oc5ccccc5)cc4)c4c(N)ncnc43)CC2)CC1	≤ 0.3	1	≤ 0.3	1	≤ 0.3	1 (active)	1 (active)	1 (active)	1 (active)	1 (active)	1 (active)	1 (active)	1 (active)	1 (active)	1 (active)	1 (active)	0 (inactive)	1 (active)	1 (active)	1 (active)
